{"source": "PubChem BioAssay AID651597", "about": "(National Center for Advancing Translational Sciences (NCATS), 2012)", "note": "Out of some 1,100 compounds screened, about 390 (35%) were called active. Roughly 30% stayed inconclusive and do not appear here. Calls come from the whole dose curve; as a rule, active = well fitted inhibition curve with a large enough effect; inconclusive = small, poorly fitted or top-dose-only effect; inactive = flat fitted curve, though single readings scatter. Some of the results follow. Entries that show only a call come without a potency. Potency is the fitted concentration of half-maximal effect."}
{"target": "Luciferin 4-monooxygenase (Photinus pyralis) (UniProt P08659)", "assay": "qHTS of Nrf2 Activators: Hit Validation in Secondary FLuc Assay; note: nearly all actives have a fitted effect of over 65% in size", "conditions": "firefly luciferase inhibition counter-screen, luminescence; series mostly up to 57.5 µM", "method_in_brief": "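Counter-screen on purified firefly luciferase with ATP and D-luciferin at Km concentrations; compounds flagged if they inhibit the enzyme, indicating possible reporter stabilization rather than ARE activation.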"}
{"smiles": "COC(=O)c1sccc1NC(=O)c1cc(C)on1", "Potency": "inactive"}
{"smiles": "CC(=O)Oc1ccc(-c2nc3c(C)cccc3c(=O)o2)cc1", "Potency": "inactive"}
{"smiles": "C=C(NC(=O)C(=C)NC(=O)c1csc(C2=NC3c4csc(n4)C4NC(=O)c5csc(n5)C(C(C)(O)C(C)O)NC(=O)C5CSC(=N5)/C(=C/C)NC(=O)C(C(C)O)NC(=O)c5csc(n5)C3(CC2)NC(=O)C(C)NC(=O)C(=C)NC(=O)C(=C)NC(=O)C(C(C)C)NC2C=Cc3c(C(C)O)cc(nc3C2O)C(=O)OC4C)n1)C(N)=O", "note": "(stereo not drawn)", "Potency": "7.57 µM (active)"}
{"smiles": "Cn1c(=O)c2nc(NCc3ccccc3)sc2n(C)c1=O", "Potency": "inactive"}
{"smiles": "COc1ccccc1-c1nnc(NC(C)=O)s1", "Potency": "2.69 µM (active)"}
{"smiles": "Cn1c(N)c(C(=O)COC(=O)c2nc(Cl)ccc2Cl)c(=O)n(C)c1=O", "Potency": "inactive"}
{"smiles": "COc1ccc(-c2nnc3c4ccccc4c(C)nn23)cc1", "Potency": "7.57 µM (active)"}
{"smiles": "O=C(CSc1nnc(-c2ccco2)c(-c2ccco2)n1)c1ccccc1", "Potency": "2.69 µM (active)"}
{"smiles": "Fc1ccccc1-c1nc(-c2ccc(Cl)cc2)no1", "Potency": "0.478 µM (active)"}
{"smiles": "Cc1n[nH]c(=S)n1/N=C/c1ccc(-c2ccccc2[N+](=O)[O-])o1", "Potency": "9.53 µM (active)"}
{"smiles": "FC(F)(F)c1cc(-c2ccco2)nc(NCc2ccco2)n1", "Potency": "inactive"}
{"smiles": "O=C(N=Nc1c(O)[nH]c2ccccc12)c1ccco1", "Potency": "3.01 µM (active)"}
{"smiles": "Oc1ccccc1-c1csc(-c2ccccc2)n1", "Potency": "1.69 µM (active)"}
{"smiles": "CC1(C)C2C/C(=N\\O)C(C)(/[N+]([O-])=C/c3cccc([N+](=O)[O-])c3)CC21", "note": "(stereo not drawn)", "Potency": "inactive"}
{"smiles": "Nc1ccc2c(c1)Cc1c(F)cccc1-2", "Potency": "7.57 µM (active)"}
{"smiles": "CNc1ccc(Br)cc(C(=O)/C=C/c2cccc(Cl)c2Cl)c1=O", "Potency": "4.78 µM (active)"}
{"smiles": "COc1cc(/C=N/Nc2ccccn2)cc(OC)c1O", "Potency": "2.13 µM (active)"}
{"smiles": "COc1cc(OCc2ccccc2)c(C(=O)/C=C/c2ccc3c(c2)OCO3)c(OC)c1OC", "Potency": "inactive"}
{"smiles": "CC(=O)c1cc2c(cc1NC(=O)CSc1nc3ccccc3o1)OCO2", "Potency": "inactive"}
{"smiles": "CC1CCN(CC2C(=O)O[C@@H]3C[C@@]4(C)CCC[C@H](C)C4=C[C@H]23)CC(C)(C)C1", "note": "(stereo partly drawn)", "Potency": "inactive"}
{"smiles": "O=C(Nc1ccccc1)c1nc[nH]c1C(=O)Nc1ccccc1F", "Potency": "inactive"}
{"smiles": "Cc1sc(NC(=S)NC(=O)c2ccco2)c(C(N)=O)c1C", "Potency": "1.2 µM (active)"}
{"smiles": "CC(/C=C/c1ccco1)=N\\NC(=O)CNc1ccc2ccccc2c1", "Potency": "15.1 µM (active)"}
{"smiles": "Cc1ccc2oc(-c3cccc(NC(=O)c4ccc(Br)o4)c3)nc2c1", "Potency": "8.49 µM (active)"}
{"smiles": "CCN1CCN(c2sc(S(C)(=O)=O)nc2S(=O)(=O)c2ccc(Cl)cc2)CC1", "Potency": "inactive"}
{"smiles": "O=C(Nc1nccc(-c2cccs2)n1)c1cccs1", "Potency": "10.7 µM (active)"}
{"smiles": "O=C(c1ccc(S(=O)(=O)Cc2ccccc2Cl)c([N+](=O)[O-])c1)N1CCOCC1", "Potency": "inactive"}
{"smiles": "CC(C)(C)/C(O)=C/c1nc2cc(Cl)ccc2oc1=O", "Potency": "inactive"}
{"smiles": "O=S(=O)(c1ccc(F)cc1)c1snnc1-c1ccccc1", "Potency": "inactive"}
{"smiles": "O=c1c(Cl)c(N/N=C/c2ccc(Cl)cc2)cnn1-c1ccccc1", "Potency": "19 µM (active)"}
{"smiles": "N#C/C(=C\\C=C\\c1ccccc1[N+](=O)[O-])C(=O)NC1CCCCC1", "Potency": "inactive"}
{"smiles": "CC1CN(c2sc(S(C)(=O)=O)nc2S(=O)(=O)c2ccc(Cl)cc2)CC(C)O1", "note": "(stereo not drawn)", "Potency": "inactive"}
{"smiles": "O=C(Nc1cccc(/C=C/c2ccccn2)c1)c1ccc(-n2cncn2)cc1", "Potency": "2.13 µM (active)"}
{"smiles": "Cc1cc(=O)oc2c(C(=O)/C=C/c3ccccc3)c(O)ccc12", "Potency": "inactive"}
{"smiles": "COC(=O)c1ccsc1NC(=O)CSc1nnnn1Cc1ccccc1", "Potency": "inactive"}
{"smiles": "O=C(/C=C/c1ccco1)NC(=S)Nc1ccccc1N1CCCC1", "Potency": "inactive"}
{"smiles": "CC1(O)c2ccccc2C(=O)N1CCc1ccccc1F", "note": "(stereo not drawn)", "Potency": "6.75 µM (active)"}
{"smiles": "Cc1cc(O)cc2c1C(=O)/C(=C/c1ccco1)O2", "Potency": "2.39 µM (active)"}
{"smiles": "N#Cc1nc(-c2ccc(F)cc2)oc1NCc1ccco1", "Potency": "inactive"}
{"smiles": "O=C(CCS(=O)(=O)c1ccccc1)Nc1nc(-c2ccccn2)cs1", "Potency": "inactive"}
{"smiles": "CSc1nsc(SC)c1C(=O)Nc1ccc(C)cc1", "Potency": "inactive"}
{"smiles": "CS(=O)(=O)c1nc(S(=O)(=O)c2ccc(Cl)cc2)c(N2CCN(CCO)CC2)s1", "Potency": "inactive"}
{"smiles": "NC(=O)c1ccsc1NC(=O)COC(=O)[C@@H]1CCCN1C(=O)c1cccs1", "Potency": "inactive"}
